Data taken from the supplement of paper PMC11732987, “Enantioselective OTUD7B fragment discovery through chemoproteomics screening and high-throughput optimisation” (Communications Chemistry, 2025).

What was measured:
Experiment in all cases: log2 ratio of Biotin-Ahx-Ub-VS probe labelling (fragment/DMSO); higher = less target engagement (more negative = stronger competition), active = hit call of the paper (q ≤ 0.05, log2 ratio ≤ -1)
Details in all cases: compound concentration: 200 uM; treatment time: 3 h
USP42 = target: T1, USP42 (UniProt Q9H9J4)
T1 sequence (whole entry): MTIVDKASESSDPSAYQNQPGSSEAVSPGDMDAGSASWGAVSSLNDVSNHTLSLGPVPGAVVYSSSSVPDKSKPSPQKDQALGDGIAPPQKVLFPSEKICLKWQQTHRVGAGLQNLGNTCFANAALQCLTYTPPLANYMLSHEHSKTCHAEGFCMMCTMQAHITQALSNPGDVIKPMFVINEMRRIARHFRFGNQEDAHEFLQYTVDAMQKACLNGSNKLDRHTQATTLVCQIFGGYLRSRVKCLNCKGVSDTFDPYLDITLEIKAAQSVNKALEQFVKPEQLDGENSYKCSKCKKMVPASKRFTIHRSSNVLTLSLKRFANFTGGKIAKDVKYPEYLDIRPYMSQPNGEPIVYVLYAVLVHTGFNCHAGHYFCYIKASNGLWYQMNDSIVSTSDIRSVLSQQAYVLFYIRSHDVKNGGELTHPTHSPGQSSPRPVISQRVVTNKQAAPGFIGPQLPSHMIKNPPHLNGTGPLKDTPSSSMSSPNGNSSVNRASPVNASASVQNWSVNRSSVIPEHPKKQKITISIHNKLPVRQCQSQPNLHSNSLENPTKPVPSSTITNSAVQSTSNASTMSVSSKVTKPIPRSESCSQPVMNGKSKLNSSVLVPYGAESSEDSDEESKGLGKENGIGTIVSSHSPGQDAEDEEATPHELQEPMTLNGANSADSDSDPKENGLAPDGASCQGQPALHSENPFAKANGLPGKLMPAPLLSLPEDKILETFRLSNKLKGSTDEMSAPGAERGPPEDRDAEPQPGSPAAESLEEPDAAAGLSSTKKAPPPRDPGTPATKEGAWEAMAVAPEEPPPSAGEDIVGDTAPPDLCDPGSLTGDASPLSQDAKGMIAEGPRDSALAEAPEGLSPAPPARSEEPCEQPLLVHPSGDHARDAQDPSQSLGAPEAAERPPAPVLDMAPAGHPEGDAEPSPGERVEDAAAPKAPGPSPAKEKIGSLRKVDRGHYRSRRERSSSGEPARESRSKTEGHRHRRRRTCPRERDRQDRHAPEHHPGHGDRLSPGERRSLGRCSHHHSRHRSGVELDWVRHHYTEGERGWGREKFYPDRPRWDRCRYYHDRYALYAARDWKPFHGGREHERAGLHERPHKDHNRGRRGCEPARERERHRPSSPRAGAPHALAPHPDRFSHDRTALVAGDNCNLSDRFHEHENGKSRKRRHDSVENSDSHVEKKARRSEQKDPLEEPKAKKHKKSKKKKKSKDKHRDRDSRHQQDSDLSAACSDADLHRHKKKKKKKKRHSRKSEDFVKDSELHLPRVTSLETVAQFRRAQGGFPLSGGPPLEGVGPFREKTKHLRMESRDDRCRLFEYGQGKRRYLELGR
Outline: (§1)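 The table lists average log2 ratios of fragment over vehicle, from an unpaired t-test on global-median-normalised Spectronaut label-free quantities. Proteins with ≥2 unique peptides were used. Samples were HEK293T lysate (495 µg) treated in triplicate with fragment at 200 µM or vehicle for 3 h, then with Biotin-Ahx-Ub-VS (0.5 µM final) for 1 h, with labelled DUBs NeutrAvidin-enriched and run by diaPASEF LC-MS/MS.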

USP46 = USP46 (UniProt P62068)
Chain of USP46 (P62068 whole entry): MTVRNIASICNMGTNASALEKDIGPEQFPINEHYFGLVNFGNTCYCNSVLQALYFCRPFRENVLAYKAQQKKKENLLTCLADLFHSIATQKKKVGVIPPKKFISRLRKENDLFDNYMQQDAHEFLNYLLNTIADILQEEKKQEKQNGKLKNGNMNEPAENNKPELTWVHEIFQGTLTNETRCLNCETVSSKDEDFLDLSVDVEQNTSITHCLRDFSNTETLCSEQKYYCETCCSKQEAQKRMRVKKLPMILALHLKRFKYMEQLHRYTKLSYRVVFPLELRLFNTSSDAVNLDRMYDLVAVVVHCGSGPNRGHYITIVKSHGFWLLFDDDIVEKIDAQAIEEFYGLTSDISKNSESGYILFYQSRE
Outline: as §1

USP47 = target: T2, USP47 (UniProt Q96K76)
T2 sequence (whole entry): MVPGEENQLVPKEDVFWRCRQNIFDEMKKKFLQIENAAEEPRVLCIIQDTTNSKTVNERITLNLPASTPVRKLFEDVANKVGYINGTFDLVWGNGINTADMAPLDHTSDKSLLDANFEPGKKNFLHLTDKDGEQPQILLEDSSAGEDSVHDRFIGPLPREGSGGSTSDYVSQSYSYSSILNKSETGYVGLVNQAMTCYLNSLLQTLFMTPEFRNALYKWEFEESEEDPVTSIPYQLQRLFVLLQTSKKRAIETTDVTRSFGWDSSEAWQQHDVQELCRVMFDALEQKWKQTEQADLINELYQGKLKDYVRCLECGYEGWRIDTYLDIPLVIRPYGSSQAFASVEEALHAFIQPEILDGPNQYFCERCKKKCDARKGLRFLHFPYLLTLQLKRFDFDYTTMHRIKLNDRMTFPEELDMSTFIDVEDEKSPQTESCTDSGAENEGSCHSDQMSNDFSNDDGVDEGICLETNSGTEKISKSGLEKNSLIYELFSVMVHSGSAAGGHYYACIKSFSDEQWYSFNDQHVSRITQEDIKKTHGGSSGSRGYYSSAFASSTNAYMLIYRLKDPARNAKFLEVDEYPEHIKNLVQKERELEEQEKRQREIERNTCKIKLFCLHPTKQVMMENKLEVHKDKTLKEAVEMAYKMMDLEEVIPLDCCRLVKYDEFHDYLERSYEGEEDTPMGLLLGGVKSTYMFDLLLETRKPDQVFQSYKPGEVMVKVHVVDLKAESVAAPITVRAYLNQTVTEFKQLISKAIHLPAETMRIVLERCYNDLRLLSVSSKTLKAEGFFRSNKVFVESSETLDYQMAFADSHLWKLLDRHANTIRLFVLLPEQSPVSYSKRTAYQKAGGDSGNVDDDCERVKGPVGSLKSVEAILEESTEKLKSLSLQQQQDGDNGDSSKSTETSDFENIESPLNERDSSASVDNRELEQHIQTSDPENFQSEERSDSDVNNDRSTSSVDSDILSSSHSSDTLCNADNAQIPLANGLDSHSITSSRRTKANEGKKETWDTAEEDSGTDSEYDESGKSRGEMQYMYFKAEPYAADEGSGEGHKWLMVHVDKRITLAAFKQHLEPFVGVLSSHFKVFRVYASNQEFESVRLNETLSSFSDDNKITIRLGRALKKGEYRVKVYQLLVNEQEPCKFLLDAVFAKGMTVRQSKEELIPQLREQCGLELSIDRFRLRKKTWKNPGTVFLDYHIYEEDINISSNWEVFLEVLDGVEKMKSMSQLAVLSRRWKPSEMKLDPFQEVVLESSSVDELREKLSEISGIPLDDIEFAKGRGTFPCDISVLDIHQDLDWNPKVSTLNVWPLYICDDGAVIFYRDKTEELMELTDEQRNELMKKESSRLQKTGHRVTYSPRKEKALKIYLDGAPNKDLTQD
Outline: as §1

USP48 = target: T3, USP48 (UniProt Q86UV5)
T3 sequence (whole entry): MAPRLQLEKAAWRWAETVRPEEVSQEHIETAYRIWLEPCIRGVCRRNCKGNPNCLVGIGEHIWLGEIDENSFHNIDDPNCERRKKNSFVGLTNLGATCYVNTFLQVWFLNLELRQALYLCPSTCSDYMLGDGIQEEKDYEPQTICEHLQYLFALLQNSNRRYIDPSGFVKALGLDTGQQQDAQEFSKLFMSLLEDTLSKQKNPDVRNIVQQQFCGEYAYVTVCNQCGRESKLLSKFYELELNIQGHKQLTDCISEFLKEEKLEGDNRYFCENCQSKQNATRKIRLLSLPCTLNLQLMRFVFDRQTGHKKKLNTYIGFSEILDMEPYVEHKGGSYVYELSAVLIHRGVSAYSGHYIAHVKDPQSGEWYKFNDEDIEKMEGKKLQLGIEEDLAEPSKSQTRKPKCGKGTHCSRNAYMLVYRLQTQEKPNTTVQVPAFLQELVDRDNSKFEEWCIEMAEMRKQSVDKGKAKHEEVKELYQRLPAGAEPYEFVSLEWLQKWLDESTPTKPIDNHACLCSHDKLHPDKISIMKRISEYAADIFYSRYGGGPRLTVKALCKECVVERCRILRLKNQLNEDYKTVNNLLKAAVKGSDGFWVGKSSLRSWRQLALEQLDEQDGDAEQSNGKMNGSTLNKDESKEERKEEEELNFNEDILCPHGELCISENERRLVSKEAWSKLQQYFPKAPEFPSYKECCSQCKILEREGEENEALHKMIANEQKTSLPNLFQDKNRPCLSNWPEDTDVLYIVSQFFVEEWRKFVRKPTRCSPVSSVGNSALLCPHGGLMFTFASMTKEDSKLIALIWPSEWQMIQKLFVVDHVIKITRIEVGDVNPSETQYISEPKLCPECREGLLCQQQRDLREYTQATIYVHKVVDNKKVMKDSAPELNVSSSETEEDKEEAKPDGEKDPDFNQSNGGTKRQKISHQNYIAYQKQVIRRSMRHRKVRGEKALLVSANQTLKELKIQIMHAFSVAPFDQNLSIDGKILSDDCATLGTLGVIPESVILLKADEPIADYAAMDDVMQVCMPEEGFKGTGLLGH
Outline: as §1

USP5 = target: T4, USP5 (UniProt P45974)
T4 sequence (whole entry): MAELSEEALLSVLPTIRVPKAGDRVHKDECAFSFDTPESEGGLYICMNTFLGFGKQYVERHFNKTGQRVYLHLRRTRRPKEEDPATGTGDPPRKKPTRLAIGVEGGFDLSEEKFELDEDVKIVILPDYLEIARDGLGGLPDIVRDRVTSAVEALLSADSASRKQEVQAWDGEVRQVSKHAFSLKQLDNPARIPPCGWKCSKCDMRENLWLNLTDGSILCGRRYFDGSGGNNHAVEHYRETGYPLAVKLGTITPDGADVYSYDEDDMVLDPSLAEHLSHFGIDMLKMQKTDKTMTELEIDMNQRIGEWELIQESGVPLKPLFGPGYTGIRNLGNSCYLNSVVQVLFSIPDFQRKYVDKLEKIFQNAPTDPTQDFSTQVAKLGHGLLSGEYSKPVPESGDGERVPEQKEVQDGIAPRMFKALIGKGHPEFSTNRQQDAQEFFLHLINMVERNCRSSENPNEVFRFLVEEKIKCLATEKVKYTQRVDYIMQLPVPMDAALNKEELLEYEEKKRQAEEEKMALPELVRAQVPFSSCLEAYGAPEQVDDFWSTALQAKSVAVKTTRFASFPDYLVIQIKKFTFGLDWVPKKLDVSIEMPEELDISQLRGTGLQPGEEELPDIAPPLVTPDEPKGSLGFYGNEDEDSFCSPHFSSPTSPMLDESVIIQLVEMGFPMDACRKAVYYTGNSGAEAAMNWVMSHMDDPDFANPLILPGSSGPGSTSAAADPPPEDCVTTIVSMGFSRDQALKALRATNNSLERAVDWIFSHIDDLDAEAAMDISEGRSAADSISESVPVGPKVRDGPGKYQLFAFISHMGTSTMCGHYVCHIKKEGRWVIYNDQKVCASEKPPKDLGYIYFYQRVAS
Outline: as §1

USP54 = USP54 (UniProt Q70EL1)
Chain of USP54 (Q70EL1 whole entry): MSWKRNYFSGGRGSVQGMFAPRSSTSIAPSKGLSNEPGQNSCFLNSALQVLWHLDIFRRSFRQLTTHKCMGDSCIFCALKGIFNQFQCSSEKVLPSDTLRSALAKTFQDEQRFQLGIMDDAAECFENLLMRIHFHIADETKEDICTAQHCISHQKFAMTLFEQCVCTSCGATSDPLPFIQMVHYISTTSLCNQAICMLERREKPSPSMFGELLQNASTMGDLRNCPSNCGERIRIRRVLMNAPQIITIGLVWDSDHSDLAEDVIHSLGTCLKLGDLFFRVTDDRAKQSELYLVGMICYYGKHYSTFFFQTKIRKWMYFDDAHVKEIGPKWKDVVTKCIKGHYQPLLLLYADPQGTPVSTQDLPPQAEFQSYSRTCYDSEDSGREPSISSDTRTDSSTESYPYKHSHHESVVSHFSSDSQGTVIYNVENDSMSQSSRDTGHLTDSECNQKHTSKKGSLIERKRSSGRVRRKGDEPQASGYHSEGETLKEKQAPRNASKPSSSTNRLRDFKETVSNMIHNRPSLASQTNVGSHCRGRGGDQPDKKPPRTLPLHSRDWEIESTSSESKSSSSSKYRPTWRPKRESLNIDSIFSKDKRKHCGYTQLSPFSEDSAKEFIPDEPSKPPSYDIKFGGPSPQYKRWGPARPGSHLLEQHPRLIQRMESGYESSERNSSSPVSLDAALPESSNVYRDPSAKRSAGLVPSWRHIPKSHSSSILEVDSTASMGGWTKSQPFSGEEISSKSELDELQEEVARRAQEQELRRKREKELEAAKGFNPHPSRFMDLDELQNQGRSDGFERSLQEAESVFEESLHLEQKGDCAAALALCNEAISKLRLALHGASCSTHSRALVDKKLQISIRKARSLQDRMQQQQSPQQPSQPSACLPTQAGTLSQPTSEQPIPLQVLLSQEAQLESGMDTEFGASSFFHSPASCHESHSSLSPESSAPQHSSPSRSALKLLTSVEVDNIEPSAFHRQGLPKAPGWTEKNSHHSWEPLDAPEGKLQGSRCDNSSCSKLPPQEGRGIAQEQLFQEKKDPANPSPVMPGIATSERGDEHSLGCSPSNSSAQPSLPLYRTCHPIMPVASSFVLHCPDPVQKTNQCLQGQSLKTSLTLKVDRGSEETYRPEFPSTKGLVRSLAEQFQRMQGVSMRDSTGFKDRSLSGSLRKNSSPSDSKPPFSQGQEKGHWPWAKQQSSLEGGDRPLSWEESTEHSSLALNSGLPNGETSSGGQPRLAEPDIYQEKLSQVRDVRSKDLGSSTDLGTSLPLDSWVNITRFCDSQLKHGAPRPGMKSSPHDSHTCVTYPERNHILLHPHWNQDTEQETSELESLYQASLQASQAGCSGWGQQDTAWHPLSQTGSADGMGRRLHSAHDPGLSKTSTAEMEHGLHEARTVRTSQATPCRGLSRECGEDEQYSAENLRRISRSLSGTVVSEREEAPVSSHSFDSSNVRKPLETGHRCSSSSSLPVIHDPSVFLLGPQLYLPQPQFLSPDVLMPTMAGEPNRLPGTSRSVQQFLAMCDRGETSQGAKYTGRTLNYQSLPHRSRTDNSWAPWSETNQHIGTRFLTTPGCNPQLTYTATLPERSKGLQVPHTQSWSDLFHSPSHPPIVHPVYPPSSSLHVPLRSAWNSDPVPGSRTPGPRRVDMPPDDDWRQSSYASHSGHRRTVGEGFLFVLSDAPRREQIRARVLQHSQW
Outline: as §1

USP7 = USP7 (UniProt Q93009)
Chain of USP7 (Q93009 whole entry, looked up): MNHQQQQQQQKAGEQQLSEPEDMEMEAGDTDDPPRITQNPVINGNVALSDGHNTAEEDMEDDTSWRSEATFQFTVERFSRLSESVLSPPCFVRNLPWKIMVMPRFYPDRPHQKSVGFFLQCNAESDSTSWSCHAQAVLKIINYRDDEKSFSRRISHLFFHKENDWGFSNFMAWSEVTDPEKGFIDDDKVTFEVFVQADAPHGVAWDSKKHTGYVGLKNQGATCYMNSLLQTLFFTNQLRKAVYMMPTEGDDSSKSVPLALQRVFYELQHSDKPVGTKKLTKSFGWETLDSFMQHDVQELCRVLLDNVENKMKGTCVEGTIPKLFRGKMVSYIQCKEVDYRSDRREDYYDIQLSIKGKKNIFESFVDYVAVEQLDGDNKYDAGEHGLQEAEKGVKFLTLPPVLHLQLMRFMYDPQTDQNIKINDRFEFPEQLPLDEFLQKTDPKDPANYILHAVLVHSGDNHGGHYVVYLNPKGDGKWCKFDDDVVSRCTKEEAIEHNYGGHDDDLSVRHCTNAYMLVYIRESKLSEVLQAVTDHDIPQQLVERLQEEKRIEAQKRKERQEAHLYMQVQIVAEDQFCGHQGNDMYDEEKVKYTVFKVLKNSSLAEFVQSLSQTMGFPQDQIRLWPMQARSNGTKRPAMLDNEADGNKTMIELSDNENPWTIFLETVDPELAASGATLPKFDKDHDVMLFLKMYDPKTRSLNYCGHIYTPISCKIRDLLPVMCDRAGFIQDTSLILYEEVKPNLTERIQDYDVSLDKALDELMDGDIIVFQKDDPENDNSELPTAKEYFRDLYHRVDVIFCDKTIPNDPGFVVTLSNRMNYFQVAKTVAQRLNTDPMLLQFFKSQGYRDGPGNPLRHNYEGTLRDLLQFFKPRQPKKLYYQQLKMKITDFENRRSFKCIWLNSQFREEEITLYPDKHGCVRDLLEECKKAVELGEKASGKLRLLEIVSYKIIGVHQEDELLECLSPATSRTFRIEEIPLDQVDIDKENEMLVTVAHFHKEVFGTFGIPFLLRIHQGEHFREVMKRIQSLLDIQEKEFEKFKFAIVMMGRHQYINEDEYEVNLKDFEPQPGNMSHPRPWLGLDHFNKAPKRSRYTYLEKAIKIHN
Outline: as §1

USP8 = target: T5, USP8 (UniProt P40818)
T5 sequence (whole entry): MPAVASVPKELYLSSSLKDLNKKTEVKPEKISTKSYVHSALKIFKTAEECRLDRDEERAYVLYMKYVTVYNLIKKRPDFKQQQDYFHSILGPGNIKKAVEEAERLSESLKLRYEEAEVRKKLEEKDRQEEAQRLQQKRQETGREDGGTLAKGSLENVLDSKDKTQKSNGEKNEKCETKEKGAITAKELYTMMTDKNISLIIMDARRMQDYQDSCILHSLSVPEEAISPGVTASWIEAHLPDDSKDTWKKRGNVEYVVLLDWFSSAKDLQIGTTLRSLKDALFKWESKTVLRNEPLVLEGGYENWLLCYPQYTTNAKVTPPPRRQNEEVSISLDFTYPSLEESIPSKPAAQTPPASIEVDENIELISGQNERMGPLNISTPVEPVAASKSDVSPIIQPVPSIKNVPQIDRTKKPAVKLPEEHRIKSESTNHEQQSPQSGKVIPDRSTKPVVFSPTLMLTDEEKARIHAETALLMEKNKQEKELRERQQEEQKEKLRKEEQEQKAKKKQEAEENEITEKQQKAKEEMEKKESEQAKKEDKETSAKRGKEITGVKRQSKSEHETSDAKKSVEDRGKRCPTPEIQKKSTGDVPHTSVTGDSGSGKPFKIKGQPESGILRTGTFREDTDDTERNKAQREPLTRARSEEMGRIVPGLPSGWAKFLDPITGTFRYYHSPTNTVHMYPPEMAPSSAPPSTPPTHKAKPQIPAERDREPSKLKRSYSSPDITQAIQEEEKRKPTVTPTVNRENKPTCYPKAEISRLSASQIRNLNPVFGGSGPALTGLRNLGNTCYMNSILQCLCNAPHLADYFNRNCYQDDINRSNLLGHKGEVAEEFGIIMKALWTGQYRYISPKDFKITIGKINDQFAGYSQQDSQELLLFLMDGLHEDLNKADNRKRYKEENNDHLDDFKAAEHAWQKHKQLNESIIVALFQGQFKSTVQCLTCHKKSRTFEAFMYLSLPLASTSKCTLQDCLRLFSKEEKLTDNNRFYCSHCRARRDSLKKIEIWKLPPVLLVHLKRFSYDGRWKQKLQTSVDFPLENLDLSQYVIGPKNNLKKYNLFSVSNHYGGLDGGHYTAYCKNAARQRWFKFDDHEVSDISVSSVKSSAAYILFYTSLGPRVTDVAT
Outline: as §1

USP9X = USP9X (UniProt Q93008)
Outline: as §1

UniProt O00487 = target: UniProt O00487
Chain of UniProt O00487 (O00487 whole entry): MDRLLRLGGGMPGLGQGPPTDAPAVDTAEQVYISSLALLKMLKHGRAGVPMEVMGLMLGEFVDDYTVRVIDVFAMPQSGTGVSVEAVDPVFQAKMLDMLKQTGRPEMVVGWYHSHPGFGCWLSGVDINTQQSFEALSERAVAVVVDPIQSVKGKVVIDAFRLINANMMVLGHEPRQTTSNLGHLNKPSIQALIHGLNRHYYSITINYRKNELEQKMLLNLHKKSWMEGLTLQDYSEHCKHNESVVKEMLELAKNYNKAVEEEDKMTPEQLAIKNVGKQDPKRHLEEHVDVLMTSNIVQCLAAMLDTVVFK
Outline: as §1

Measured: log2 ratio of Biotin-Ahx-Ub-VS probe labelling

O=C(CCl)N1CCC(C(O)c2ccc(F)cc2)CC1 (stereo not given)
inactive: USP42 0.365 | USP46 0.252 | USP47 -0.324 | USP48 0.00604 | USP5 0.131 | USP54 -0.000277 | USP7 -0.0695 | USP8 0.0961 | USP9X 0.23 | UniProt O00487 0.0841
